High-throughput results deposited in PubChem BioAssay by NMMLSC.
In the library only some 2.2% were active in any assay of this set; here they are far more common.
MEKK2wt PB1 HTS = modulators of MEK5 binding to wildtype MEKK2, primary screen, biochemical, multiplex bead flow cytometry, Alexa488-MEK5 | Mitogen-activated protein kinase kinase kinase 2 (Homo sapiens), Q9Y2U5 | Alexa488-MEK5 binding to MEKK2 WT; actives lie on both sides | binding response (% of control), % at 10 µM | 1.1% of 290,000 active | AID 1531, 2009; in the data active means binding response below about 67% or above about 130%
MEKK3 PB1 HTS = modulators of MEKK3-MEK5 PB1 binding, primary screen, biochemical, wildtype MEKK3, multiplex bead flow cytometry, Alexa488-MEK5; Mitogen-activated protein kinase kinase kinase 3 (Homo sapiens), Q99759; bead-based flow cytometry, Alexa488-MEK5 binding to MEKK3; actives lie on both sides; 0 = blocked by unlabeled MEK5, 100 = vehicle; binding response (% of control), % at 10 µM; 1.4% of 290,000 active;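 active means binding response more than 3 SD above or below the average of its plate-row segment, actives on both sides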;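 further: Alexa488 bead fluorescence after subtracting the streptavidin-only scavenger bead signal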
Target sequence (Q99759 whole entry, looked up): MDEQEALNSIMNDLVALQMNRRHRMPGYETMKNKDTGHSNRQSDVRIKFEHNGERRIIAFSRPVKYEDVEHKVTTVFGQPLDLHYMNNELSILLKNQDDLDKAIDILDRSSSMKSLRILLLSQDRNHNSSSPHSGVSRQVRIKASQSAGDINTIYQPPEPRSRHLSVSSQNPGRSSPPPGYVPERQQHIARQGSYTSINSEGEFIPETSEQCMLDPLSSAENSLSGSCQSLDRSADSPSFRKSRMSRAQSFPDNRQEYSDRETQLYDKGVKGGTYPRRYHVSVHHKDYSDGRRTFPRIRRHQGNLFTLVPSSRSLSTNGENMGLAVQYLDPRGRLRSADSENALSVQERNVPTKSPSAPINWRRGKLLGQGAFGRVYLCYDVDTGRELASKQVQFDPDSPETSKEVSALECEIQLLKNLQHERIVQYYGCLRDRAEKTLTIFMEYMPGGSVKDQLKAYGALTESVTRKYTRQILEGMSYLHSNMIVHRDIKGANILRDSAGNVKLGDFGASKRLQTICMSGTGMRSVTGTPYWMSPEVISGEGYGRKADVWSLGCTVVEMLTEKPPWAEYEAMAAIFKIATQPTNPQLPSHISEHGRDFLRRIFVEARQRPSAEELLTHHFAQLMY
VLA-4 inh = inhibition in human VLA-4 binding assay, primary screen, VLA-4 allosteric modulator project, MLPCN library, flow cytometry, VLA-4 expressing cells. ligand binding flow cytometry. inhibition, % (about 7 µM as worked out from the volumes in the protocol). 0.2% of 330,000 active. AID 2557, 2010; in the data active means inhibition above about 50%
MEKK2 mut-MEK5 = MEK5 binding signal on mutant MEKK2 PB1, primary screen, biochemical, multiplex bead flow cytometry, Alexa488-MEK5; Alexa488-MEK5 binding to MEKK2 mutant; percent response, % at 10 µM; 0.35% of 290,000 active; in the data active means percent response above about 24%, passing the limit was not always enough
MEKK2wt confirm = modulators of MEK5 binding to wildtype MEKK2, confirmation, biochemical, single concentration, multiplex bead flow cytometry. Alexa488-MEK5 binding to MEKK2 WT; actives lie on both sides. AID 1892, 2009. 2.4% of 5,900 active. shares compounds with MEKK3 PB1 HTS. binding response (% of control), % at 10 µM; in the data active means binding response below about 16% or above about 210%; inactive means in between
MEKK2mut confirm = mutant MEKK2 PB1-MEK5 binding signal retest – biochemical, single concentration, multiplex bead flow cytometry, confirmation; shares compounds with MEKK3 PB1 HTS; Alexa488-MEK5 binding to MEKK2 mutant; percent response, % at 10 µM; 2% of 5,900 active; AID 1893, 2009; in the data active means percent response mostly above about 71%, no sharp cut-off; inactive means mostly below about 38%;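 further: higher means compound restores mutant binding toward wildtype level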
MEKK3-MEK5 inh = MEKK3 wild-type PB1 binding to MEK5, inhibitors, confirmation, biochemical, bead multiplex flow cytometry, single concentration, wildtype. 1.8% of 5,900 active. Alexa488-MEK5 binding to MEKK3; active compounds read low. shares compounds with MEKK3 PB1 HTS. binding response (% of control), % at 10 µM;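 active means binding response below 72% of control, or above a set upper limit, though filed actives all read lower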;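 further: lower values mean stronger disruption of MEK5 binding to MEKK3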
A number is an active result; . = inactive; / = not tested or not shown; [ ] = another dose, or the depositor's remark.

SMILES | MEKK2wt PB1 HTS | MEKK3 PB1 HTS | VLA-4 inh | MEKK2 mut-MEK5 | MEKK2wt confirm | MEKK2mut confirm | MEKK3-MEK5 inh
CCOC(=O)c1c(-c2ccc(OC)cc2)csc1/N=C/C1C(=O)CCCC1=O | . | . | . | . | / | / | /
O=C(N1CCCCC1)N1CCC(c2nc3ccccc3[nH]2)CC1 | 2.0[inhibitor] | 1.0[inhibitor] | . | . | . | . | .
N#Cc1ccccc1Sc1ccccc1C(=O)NCC(c1ccco1)N1CCCC1 (configuration not stated) | / | / | . | / | / | / | /
COc1cc(CNc2cccc3[nH]c(C(F)(F)F)nc23)cc(OC)c1 | 149.0 | . | . | 24.0 | . | . | .
COCc1cc(C)nc(SCC(=O)NC2CCCCC2C)c1C#N (configuration not stated) | . | . | . | . | / | / | /
O=C(NC1CCSc2ccccc21)c1cc(S(=O)(=O)N2CCOCC2)ccc1Cl (configuration not stated) | / | / | . | / | / | / | /
CCOC(=O)C1CSC2(CCC(c3ccccc3)CC2)N1 (configuration not stated) | . | 146.0 | . | . | . | . | .
O=C(Nc1cccc(S(=O)(=O)NCc2ccco2)c1)c1cccc(Cl)c1 | / | / | . | / | / | / | /
O=C(CN(Cc1ccc(F)cc1)C(=O)c1ccco1)NCc1ccc(F)cc1 | 0.0[inhibitor] | 0.0[inhibitor] | . | . | . | . | .
CC(=O)c1ccc(-c2ccccc2OC(F)(F)F)o1 | . | 49.0[inhibitor] | . | . | . | . | .
Cc1ccc(C(=O)CN(C(=O)c2ccc(Cl)c(Cl)c2)N2C(=O)C3C4C=CC(C4)C3C2=O)cc1 (configuration not stated) | . | 82[inhibitor] | . | . | . | . | .
Cc1ccc(-c2nc(N3CCN(C)CC3)c3ccccc3n2)cc1 | . | . | . | . | / | / | /
CSc1ncccc1C(=O)OCc1c(F)cccc1Cl | . | . | . | . | / | / | /
CSc1nnc(C)c(=O)n1COC(=O)/C=C/c1ccc2c(c1)OCO2 | . | . | . | . | / | / | /
CC[C@@H](C)[C@H](CNC)NC[C@@H](Cc1cccc2ccccc12)NCCc1cccc(C(F)(F)F)c1 | 318 | . | . | 74 | 247 | 101 | .
COc1cccc(C(=O)NCc2ccc3[nH]c(C)cc3c2)c1 | -6.0 | 61.0[inhibitor] | . | . | . | . | .
O=C(Nc1ccnn1C1CCN(C(=O)c2cnsn2)CC1)c1cccc(F)c1 | . | . | . | . | / | / | /
COc1cc(/C=N/NS(=O)(=O)c2ccc(C(C)(C)C)cc2)cc([N+](=O)[O-])c1O | 48[inhibitor] | . | . | . | . | . | .
Cc1ccc(CSc2nnc(-c3ccc(NS(=O)(=O)c4ccccc4)cc3)o2)cc1 | 26.0[inhibitor] | 21.0[inhibitor] | . | . | . | . | .
O=C(NNc1nc(-c2ccccc2)cs1)c1cccs1 | . | 69[inhibitor] | . | . | . | . | .
Cc1ccc(-c2csc(NC(=O)C[n+]3cc(-c4ccccc4)n4c3CCC4)n2)cc1 | 167 | . | . | . | . | . | .
COc1ccc(Cl)cc1NC(=S)NCCCN1CCCC1=O | . | 46.0[inhibitor] | . | . | . | . | .
COc1ccc(Cl)cc1S(=O)(=O)N1CCC(C(=O)N2CCOCC2)CC1 | . | . | . | . | / | / | /
COc1ccccc1CNC(=O)c1cccc2c1C(=O)N(Cc1cccnc1)C2 | . | . | . | . | / | / | /
Cc1c(NC(=O)c2ccco2)c(=O)n(-c2ccccc2)n1C | . | . | . | . | / | / | /
SMILES | MEKK2wt PB1 HTS | MEKK3 PB1 HTS | VLA-4 inh | MEKK2 mut-MEK5 | MEKK2wt confirm | MEKK2mut confirm | MEKK3-MEK5 inh
COc1ccc(OCc2nnc(SCC(=O)Nc3ccccc3Cl)o2)cc1 | . | . | . | . | / | / | /
O=C(CCN1CCC(c2ccccc2)C1)c1cccs1 (configuration not stated) | . | 81[inhibitor] | . | . | . | . | .
O=C(NCc1ccc(N2CCCC2=O)cc1)Nc1cccc2ccccc12 | -1.0[inhibitor] | 1.0[inhibitor] | . | . | . | . | .
Cc1ccc(Nc2nc(N)c([N+](=O)[O-])c(NCc3ccco3)n2)cc1 | . | 152 | . | . | . | . | .
O=c1c2ccccc2nc2n1CCC2 | . | . | . | . | / | / | /
Cc1ccc(S(=O)(=O)c2nc(-c3ccccc3F)oc2N2CC(C)OC(C)C2)cc1 (configuration not stated) | . | . | . | . | / | / | /
CC(=O)OCCC(NS(=O)(=O)OCC(Cl)(Cl)Cl)c1ccccc1 (configuration not stated) | . | . | . | . | / | / | /
CCOC(=O)c1c(C)n(-c2ccc(C)cc2)c2ccc(OCC(O)CN3CCN(C)CC3)cc12 (configuration not stated) | 289 | . | / | 104 | 214 | 71 | .
CC(C)C(NC(=O)C1CCCCC1)C(=O)Nc1ccccn1 (configuration not stated) | . | . | . | 25 | . | . | .
Cc1ccc(S(=O)(=O)c2cc(OC(=O)c3ccco3)ccc2OC(=O)c2ccco2)cc1 | . | 128 | . | . | . | . | .
CCOC(=O)C1=C(CC)Nc2ccccc2N=C1NC(=O)c1ccc(S(=O)(=O)N(C)C)cc1 | . | . | . | . | / | / | /
Cc1noc(/C=C/c2cccs2)c1S(=O)(=O)N1CCC(C(=O)NCCCN2CCCC(C)C2)CC1 (configuration not stated) | 152 | . | . | . | . | . | .
CC(C)C(=O)Nc1nnc(S(=O)(=O)N2CCc3ccccc32)s1 | . | . | . | . | / | / | /
N#C/C(=C\c1cn(Cc2ccccc2)c2ccccc12)C(=O)NCc1ccco1 | . | . | . | . | / | / | /
CC(=O)OCC(=O)Nc1ccccc1OC(F)F | . | . | . | . | / | / | /
O=C(NCCCN1CCOCC1)C(=O)N/N=C/c1cccc2ccccc12 | . | . | . | . | / | / | /
COc1cc(N2CCCC2)c(OC)cc1/C=C(/C#N)c1ccc(Br)cc1 | . | . | . | 189 | . | . | .
CCN(CC)CCN(Cc1cc2cc3c(cc2[nH]c1=O)OCO3)C(=S)NCCCN(C)C | . | . | . | . | / | / | /
CSc1nsc(SCC(=O)Nc2ccccc2F)n1 | . | . | . | . | / | / | /
C=C(C)C(=O)Nc1cccc(C2=NOC3(C2)C[C@@H](C(N)=O)N(C(=O)/C=C/C=C/C)C3)c1 (some centres not stated) | . | 68[inhibitor] | . | . | . | . | .
CCOC(=O)c1ccc(NC(=O)COc2ccccc2CNCCc2ccccc2)cc1 | 206 | . | . | . | . | . | .
CC(=O)/C=C(/C)NC(Cc1c[nH]c2ccccc12)C(=O)O (configuration not stated) | . | . | . | . | / | / | /
COC(=O)CCC(=O)OC1(C)C(=O)C=C2C=C(C3CC3)N(CCN3CCOCC3)C=C2C1=O (configuration not stated) | 143.0 | . | . | . | . | . | .
CCCCCC(=O)Nc1cccc(C2=NOC3(C2)C[C@H](C(N)=O)N(C(=O)CC#N)C3)c1 (some centres not stated) | 1.0[inhibitor] | 1.0[inhibitor] | / | . | . | . | .
CCN(Cc1cccs1)C(=O)CN1C(=O)NC(c2ccccc2)(c2ccccc2)C1=O | / | / | . | / | / | / | /
Cc1ccc(NC(=O)C(Nc2ccccc2)c2ccccc2)cc1 (configuration not stated) | . | . | . | . | / | / | /
